Data reported in PubChem BioAssay (NCATS).
Inconclusive results are not listed. Values without a mark were called inactive. The source made the active and inactive calls. The call rests on the fitted dose curve; in most records, active means well fitted inhibition curve with a large enough effect; inconclusive means small, poorly fitted or top-dose-only effect; inactive means no such curve, though single readings can be large or run the other way.

target: Papain (Carica papaya) (UniProt P00784); assay: Primary qHTS assay for inhibitors of the protease papain (AID 1645873); conditions: papain Z-FR-AMC cleavage, AMC fluorescence; series mostly up to 49.8 µM; activity change, negative = inhibition: at the top concentration;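 further: papain turnover of Z-FR-AMC read as the AMC fluorescence gain over 10 min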
Sequence (P00784 whole entry, looked up): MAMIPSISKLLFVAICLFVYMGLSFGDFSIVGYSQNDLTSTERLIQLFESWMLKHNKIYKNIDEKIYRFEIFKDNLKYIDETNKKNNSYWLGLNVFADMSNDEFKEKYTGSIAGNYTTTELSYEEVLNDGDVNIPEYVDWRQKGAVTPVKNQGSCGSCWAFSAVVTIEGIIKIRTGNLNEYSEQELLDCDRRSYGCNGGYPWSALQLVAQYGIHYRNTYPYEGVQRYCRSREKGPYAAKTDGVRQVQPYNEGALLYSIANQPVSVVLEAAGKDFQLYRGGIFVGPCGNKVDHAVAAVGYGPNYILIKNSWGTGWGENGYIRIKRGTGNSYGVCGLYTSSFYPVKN
On the % scale 0 is the no-effect control and ±100 the full control effect; potency means the concentration at half of the fitted maximal effect.

Row | Compound | activity change, negative = inhibition | Potency
1 | C=CC(C)=C[C@@]1(C)SC(=O)C(C)=C1O | -13.2% | –
2 | COc1cccc(C(=O)NCCN2CCN(c3ccc(Cl)cc3)CC2)c1 | -11.3% | –
3 | CN[C@H](CC(C)C)C(=O)N[C@H]1C(=O)N[C@@H](CC(N)=O)C(=O)N[C@H]2C(=O)N[C@H]3C(=O)N[C@H](C(=O)N[C@H](C(=O)O)c4cc(O)cc(O)c4-c4cc3ccc4O)[C@H](O)c3ccc(c(Cl)c3)Oc3cc2cc(c3O[C@@H]2O[C@H](CO)[C@@H](O)[C@H](O)[C@H]2O[C@H]2C[C@](C)(N)[C@H](O)[C@H](C)O2)Oc2ccc(cc2Cl)[C@H]1O | 12% | –
4 | COc1ccc(/C=C/c2nc(NCCCN(C)C)c3ccccc3n2)cc1 | – | 28.2 µM (active)
5 | N#C/C(=C\c1ccc(-c2cc(Cl)ccc2Cl)o1)C(=O)Nc1cccc2ncccc12 | -13.2% | –
6 | COc1ccccc1CN[C@@H]1CCCN[C@@H]1c1ccccc1 | 10.7% | –
7 | CCCCCCCCCCCCCCCCCCN(CCCCCCCCCCCCCCCCCC)CCCN(CCO)CCO | 8.01% | –
8 | CN1C2CC(OC(=O)[C@H](CO)c3ccccc3)CC1C1OC12 (stereo partly drawn) | 0.63% | –
9 | COCCOc1cc2nc[nH]c(=O)c2cc1OCCOC | 4.23% | –
10 | O=C(CCSCc1ccco1)NNC(=O)N1Cc2ccccc2Oc2ccc(Cl)cc21 | 15.6% | –
11 | CC(C)NC[C@H](O)COc1cccc2[nH]ccc12 | 4.77% | –
12 | Cn1c(=O)c(-c2c(Cl)cccc2Cl)cc2cnc(Nc3ccc(N4CCOCC4)cc3)nc21 | -9.27% | –
13 | CC1OC1P(=O)(O)O (stereo not drawn) | 12.2% | –
14 | O=S(=O)(c1cccc2c(I)cccc12)N1CCCNCC1 | 7.65% | –
15 | CC(C)(NS(=O)(=O)c1ccc(Oc2ccc(F)cc2)cc1)C(=O)NO | 33.3% | –
16 | COc1ccc(-c2cc(=O)c3c(O)c(OC)c(OC)cc3o2)cc1O | 50.9% | –
17 | NC(N)=NC(=O)c1nc(Cl)c(N2CCCCCC2)nc1N | 6.57% | –
18 | CC(C)NC[C@@H](O)c1ccc(O)c(O)c1 | 14.5% | –
19 | CC[C@H]1OC(=O)[C@H](C)[C@@H](O[C@H]2C[C@@](C)(OC)[C@@H](O)[C@H](C)O2)[C@H](C)[C@@H](O[C@@H]2O[C@H](C)C[C@H](NC)[C@H]2O)[C@](C)(O)C[C@@H](C)CN(C)[C@H](C)[C@@H](O)[C@]1(C)O | 6.75% | –

Row | Compound | activity change, negative = inhibition | Potency
20 | CC(C)NCC(O)COc1cccc2ccccc12 (stereo not drawn) | 2.79% | –
21 | COc1ccc(/C=C2\COc3ccc(C)cc3C2=O)cc1O | -7.83% | –
22 | O=c1cc(-c2ccccc2)oc2c(O)c(O)ccc12 | -21.5% | –
23 | CCNC(=O)[C@H]1O[C@@H](n2cnc3c(N)nc(NCCc4ccc(CCC(=O)O)cc4)nc32)[C@H](O)C1O (stereo partly drawn) | -5.31% | –
24 | CO[C@H]1O[C@@H]2O[C@]3(C)CC[C@@H]4[C@@H](C)CC[C@H]([C@H]1C)[C@]24OO3 | 16.5% | –
25 | COc1ccc(C(=O)/C(Cc2cc(OC)c(OC)c(OC)c2)=C(\C(=O)O)c2ccc3c(c2)OCO3)cc1 | -12.3% | –
26 | CN1C2CCC1CC(OC(=O)C(O)c1ccccc1)C2 (stereo not drawn) | 6.03% | –
27 | NC(=O)C1=CN(C2OC(COP(=O)(O)OP(=O)(O)OC[C@H]3O[C@@H](n4cnc5c(N)ncnc54)[C@H](OP(=O)(O)O)[C@@H]3O)C(O)C2O)C=CC1 (stereo partly drawn) | 5.13% | –
28 | Nc1nc(OCC2CCCCC2)c2[nH]cnc2n1 | 1.35% | –
29 | Brc1cc2c(cc1[C@H]1Nc3ccccc3[C@H]3C=CC[C@H]31)OCO2 | -16.8% | –
30 | O=C(CCCCCN1CCN(c2ccccc2-c2ccccc2)CC1)NC1CCCc2ccccc21 (stereo not drawn) | 12.3% | –
31 | CCN1/C(=C/C(C)=O)Sc2ccc(OC)cc21 | 22.4% | –
32 | Nc1nc2c(ncn2[C@@H]2O[C@H](CO)[C@@H](O)[C@@H]2O)c(=O)[nH]1 | 0.09% | –
33 | Nc1nc2ccc(Cl)cc2n2c(-c3ccccc3)nnc12 | 4.77% | –
34 | O=C(NOCC1CC1)c1cc(Br)c(F)c(F)c1Nc1ccc(I)cc1Cl | 6.57% | –
35 | O=C(O)CC[C@@H](C(=O)O)N1C(=O)c2ccccc2C1=O | 0.09% | –
36 | C=CC(N)CCC(=O)O (stereo not drawn) | 25.1% | –
37 | COc1cc(OC)cc(-c2cc3cnc(N)nc3nc2NC(=O)NC(C)(C)C)c1 | -12.3% | –
38 | COCCOc1cc2ncnc(Cl)c2cc1OCCOC | -3.15% | –
